Results on 31 compounds are retold here after PubChem BioAssay (EPA / NIEHS).

The target of test [1] is Oxysterols receptor LXR-beta (Homo sapiens) (UniProt P55055). Nature of the test: ATG_LXRb_TRANS: Attagene TRANS-FACTORIAL HepG2 Assay for human Liver X Receptor beta (LXRb) (AID 2282981; active = hit-call score of the fitted dose curve at least 0.9, where 1 is the maximum). The note with it: HepG2 Attagene TRANS GAL4-LXRb reporter, mRNA. The essentials:
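Measures induction of a Gal4-driven reporter transcript in HepG2 cells expressing an exogenous LXRb-Gal4 fusion. Cells are exposed to compound for 24 h before RNA isolation and RT-PCR with capillary electrophoresis detection.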

The target in test [2] is Nuclear receptor subfamily 4 group A member 2 (Homo sapiens) (UniProt P43354). Kind of test: ATG_NURR1_TRANS: Attagene TRANS-FACTORIAL HepG2 Assay for human Nuclear Receptor Related Protein 1 (NURR1) (AID 2282985; active = hit-call score of the fitted dose curve at least 0.9, where 1 is the maximum). Conditions: HepG2 Attagene TRANS reporter, mRNA readout. Summed up: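 Chimeric NR-Gal4 fusion activity measured in HepG2 after 24 h treatment. Reporter transcripts detected by RT-PCR and capillary electrophoresis fluorescence; positive-direction curve fitting against DMSO.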
Chain of Nuclear receptor subfamily 4 group A member 2 (Homo sapiens) (P43354 whole entry, looked up, the tested form may be a part): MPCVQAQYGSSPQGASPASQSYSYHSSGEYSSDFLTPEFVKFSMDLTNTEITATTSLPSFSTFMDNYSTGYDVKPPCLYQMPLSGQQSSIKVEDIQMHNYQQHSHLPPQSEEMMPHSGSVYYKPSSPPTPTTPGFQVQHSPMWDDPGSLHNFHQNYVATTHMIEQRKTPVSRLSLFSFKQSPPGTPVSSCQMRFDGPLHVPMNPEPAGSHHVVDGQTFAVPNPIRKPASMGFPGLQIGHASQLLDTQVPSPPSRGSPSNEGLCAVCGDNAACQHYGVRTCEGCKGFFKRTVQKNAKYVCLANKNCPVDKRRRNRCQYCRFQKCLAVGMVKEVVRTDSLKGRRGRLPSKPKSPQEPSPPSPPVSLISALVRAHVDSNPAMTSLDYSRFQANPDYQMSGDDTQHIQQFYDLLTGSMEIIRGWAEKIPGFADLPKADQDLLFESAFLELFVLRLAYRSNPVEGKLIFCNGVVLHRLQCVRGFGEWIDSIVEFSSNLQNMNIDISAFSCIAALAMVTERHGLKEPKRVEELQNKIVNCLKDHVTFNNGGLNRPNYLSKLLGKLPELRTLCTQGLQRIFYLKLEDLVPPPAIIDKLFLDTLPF

Test [3] has as its target Transcriptional activator Myb (Homo sapiens) (UniProt P10242). Nature of the test: ATG_Myb_CIS: Attagene CIS-FACTORIAL HepG2 Assay for human Myeloblastosis (Myb) Proto-Oncogene Transcription Factor (AID 2282986). The note with it: HepG2 Attagene CIS-FACTORIAL Myb reporter transcription; actives raise or lower the signal. The essentials:
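HepG2 cells were transiently transfected with cis-regulated multiple reporter transcription units reflecting endogenous Myb activity, then exposed to compound for 24 hours. Reporter mRNA was measured by RT-PCR with capillary electrophoresis; bidirectional fitting versus DMSO baseline.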

Test [4] deals with Nuclear respiratory factor 1 (Homo sapiens) (UniProt Q16656). Nature of the test: ATG_NRF1_CIS: Attagene CIS-FACTORIAL HepG2 Assay for human Nuclear Respiratory Factor 1 (NRF1) Orphan Gene (AID 2282987). The note with it: HepG2 NRF1 cis-element reporter, Attagene multiplex; actives raise or lower the signal. The essentials: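 HepG2 cells transiently transfected with multiple reporter transcription units under cis-regulatory promoter control, so endogenous transcription-factor activity is read. After 24 h compound exposure, reporter mRNA quantified by RT-PCR, fluorescent labelling, HpaI digestion and capillary electrophoresis; bidirectional fitting versus DMSO.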
Chain of Nuclear respiratory factor 1 (Homo sapiens) (Q16656 whole entry, looked up): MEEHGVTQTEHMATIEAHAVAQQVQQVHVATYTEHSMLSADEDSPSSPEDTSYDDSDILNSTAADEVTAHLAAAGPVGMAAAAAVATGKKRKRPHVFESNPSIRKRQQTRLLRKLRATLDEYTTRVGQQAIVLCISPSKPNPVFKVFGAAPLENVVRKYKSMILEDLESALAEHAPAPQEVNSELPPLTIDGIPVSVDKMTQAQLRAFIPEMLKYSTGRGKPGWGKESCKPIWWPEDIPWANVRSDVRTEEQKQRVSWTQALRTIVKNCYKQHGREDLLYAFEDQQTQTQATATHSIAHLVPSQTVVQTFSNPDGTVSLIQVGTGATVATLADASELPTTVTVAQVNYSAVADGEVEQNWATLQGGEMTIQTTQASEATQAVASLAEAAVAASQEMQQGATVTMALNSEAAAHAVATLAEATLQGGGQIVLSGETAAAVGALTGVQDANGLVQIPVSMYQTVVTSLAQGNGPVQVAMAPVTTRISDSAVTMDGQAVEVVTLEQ

The nature of test [5]: ATG_NFI_CIS: Attagene CIS-FACTORIAL HepG2 Assay for human Nuclear Factor I (NFI) (AID 2282989). Conditions: HepG2 cis-regulatory reporter, NFI response element transcription; actives raise or lower the signal. The essentials: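 After transient transfection of HepG2 with cis-promoter reporter constructs and 24 h dosing, RNA is reverse-transcribed, amplified, 6-FAM end-labelled and HpaI-digested before capillary analysis. Bidirectional curve fitting against DMSO.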

The target of test [6] is Myc proto-oncogene protein (Homo sapiens) (UniProt P01106). Kind of test: ATG_Myc_CIS: Attagene CIS-FACTORIAL HepG2 Assay for human Myelocytomatosis (Myc) Proto-Oncogene Transcription Factor (AID 2282990). The note with it: HepG2, Attagene cis-reporter transcription factor activity; actives raise or lower the signal. Summed up: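 DMSO-normalised, bidirectionally fitted reporter mRNA signal. HepG2 cells transfected with cis reporter constructs, treated 24 h; transcripts detected by RT-PCR, 6-FAM primer extension and CE.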
Chain of Myc proto-oncogene protein (Homo sapiens) (P01106 whole entry, looked up): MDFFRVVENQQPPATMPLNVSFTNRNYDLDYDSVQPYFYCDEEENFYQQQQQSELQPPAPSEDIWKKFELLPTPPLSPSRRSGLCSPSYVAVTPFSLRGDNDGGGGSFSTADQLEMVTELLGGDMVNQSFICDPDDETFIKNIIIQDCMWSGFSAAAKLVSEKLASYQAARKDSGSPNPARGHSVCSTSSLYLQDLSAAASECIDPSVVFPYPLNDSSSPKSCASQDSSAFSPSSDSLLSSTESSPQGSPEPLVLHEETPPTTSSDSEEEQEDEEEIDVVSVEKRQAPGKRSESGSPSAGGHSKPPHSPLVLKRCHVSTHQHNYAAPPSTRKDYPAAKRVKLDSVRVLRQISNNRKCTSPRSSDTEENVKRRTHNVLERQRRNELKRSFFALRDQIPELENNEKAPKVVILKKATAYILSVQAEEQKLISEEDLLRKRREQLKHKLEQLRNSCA

Test [7] is described as follows: ATG_M_32_TRANS: Attagene TRANS-FACTORIAL HepG2 Assay for M32 Transcription Factor (Internal Marker) (AID 2282984; active = hit-call score of the fitted dose curve at least 0.9, where 1 is the maximum;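 also: transcript level of a background control reporter unit measured by RT-PCR and capillary electrophoresis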). Conditions: HepG2 Attagene TRANS M32 internal marker reporter. Summed up: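 After 24 h dosing of transfected HepG2 cells, total RNA was reverse-transcribed, reporter sequences PCR-amplified, 6-FAM labelled by primer extension and HpaI-digested before capillary electrophoresis. Signal increase over DMSO was fitted.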

Test [8] can be described thus: ATG_M_06_TRANS: Attagene TRANS-FACTORIAL HepG2 Assay for M06 Transcription Factor (Internal Marker) (AID 2282983; active = hit-call score of the fitted dose curve at least 0.9, where 1 is the maximum). Conditions: HepG2 Attagene TRANS M06 internal marker reporter. The essentials:
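In this multiplexed HepG2 system, compounds are incubated 24 h with cells carrying GAL4-UAS reporter units. Reporter RNA is amplified and resolved by capillary electrophoresis, and induction is scored against DMSO.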

The target in test [9] is Hepatocyte nuclear factor 4-alpha (Homo sapiens) (UniProt P41235). Kind of test: ATG_HNF4a_TRANS: Attagene TRANS-FACTORIAL HepG2 Assay for human Hepatocyte Nuclear Factor 4 alpha (HNF4a) (AID 2282982; active = hit-call score of the fitted dose curve at least 0.9, where 1 is the maximum). Conditions: HepG2 HNF4a transactivation reporter, mRNA readout. Summed up: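 In this trans-factorial format, a chimeric HNF4a-GAL4 fusion drives a GAL4-UAS reporter in transfected HepG2 liver cells. After 24 h treatment, reporter mRNA induction is measured by RT-PCR with capillary electrophoresis, relative to DMSO.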
Chain of Hepatocyte nuclear factor 4-alpha (Homo sapiens) (P41235 whole entry, looked up, the tested form may be a part): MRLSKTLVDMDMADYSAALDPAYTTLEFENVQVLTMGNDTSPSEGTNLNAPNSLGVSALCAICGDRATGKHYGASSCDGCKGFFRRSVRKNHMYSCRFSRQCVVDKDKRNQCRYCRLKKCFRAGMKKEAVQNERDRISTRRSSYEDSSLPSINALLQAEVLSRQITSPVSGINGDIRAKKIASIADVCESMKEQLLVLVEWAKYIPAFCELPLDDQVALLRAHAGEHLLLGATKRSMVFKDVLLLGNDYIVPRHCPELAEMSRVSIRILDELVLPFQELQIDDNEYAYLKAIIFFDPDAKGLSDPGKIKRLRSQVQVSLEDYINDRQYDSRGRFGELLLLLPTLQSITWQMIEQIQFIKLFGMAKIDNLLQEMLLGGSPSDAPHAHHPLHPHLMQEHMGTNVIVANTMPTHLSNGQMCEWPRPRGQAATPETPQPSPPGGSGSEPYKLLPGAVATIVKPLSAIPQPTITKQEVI

Records with an inconclusive call do not appear. Activity calls are given as the source filed them. The calls were made as follows, unless noted: active = hit-call score of the fitted dose curve at least 0.9, where 1 is the maximum; inactive = score below 0.9.

Chain of Transcriptional activator Myb (Homo sapiens) (P10242 whole entry, looked up): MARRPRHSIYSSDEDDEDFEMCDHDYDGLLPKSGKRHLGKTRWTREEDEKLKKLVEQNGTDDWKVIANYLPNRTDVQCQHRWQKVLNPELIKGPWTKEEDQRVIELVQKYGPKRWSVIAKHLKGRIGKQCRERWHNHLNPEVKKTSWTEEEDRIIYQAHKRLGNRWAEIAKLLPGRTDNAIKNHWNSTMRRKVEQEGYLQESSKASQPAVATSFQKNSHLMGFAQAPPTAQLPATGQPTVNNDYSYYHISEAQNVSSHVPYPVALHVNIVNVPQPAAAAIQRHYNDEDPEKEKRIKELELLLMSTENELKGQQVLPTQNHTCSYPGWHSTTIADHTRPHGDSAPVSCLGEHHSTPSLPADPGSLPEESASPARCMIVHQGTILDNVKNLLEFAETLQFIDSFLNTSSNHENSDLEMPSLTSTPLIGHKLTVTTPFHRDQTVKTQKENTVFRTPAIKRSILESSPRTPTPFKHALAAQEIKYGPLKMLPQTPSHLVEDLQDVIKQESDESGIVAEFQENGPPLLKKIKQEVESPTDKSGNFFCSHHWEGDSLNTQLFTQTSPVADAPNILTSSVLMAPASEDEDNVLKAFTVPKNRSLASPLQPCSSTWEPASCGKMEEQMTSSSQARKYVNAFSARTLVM
Chain of Oxysterols receptor LXR-beta (Homo sapiens) (P55055 whole entry, looked up, the tested form may be a part): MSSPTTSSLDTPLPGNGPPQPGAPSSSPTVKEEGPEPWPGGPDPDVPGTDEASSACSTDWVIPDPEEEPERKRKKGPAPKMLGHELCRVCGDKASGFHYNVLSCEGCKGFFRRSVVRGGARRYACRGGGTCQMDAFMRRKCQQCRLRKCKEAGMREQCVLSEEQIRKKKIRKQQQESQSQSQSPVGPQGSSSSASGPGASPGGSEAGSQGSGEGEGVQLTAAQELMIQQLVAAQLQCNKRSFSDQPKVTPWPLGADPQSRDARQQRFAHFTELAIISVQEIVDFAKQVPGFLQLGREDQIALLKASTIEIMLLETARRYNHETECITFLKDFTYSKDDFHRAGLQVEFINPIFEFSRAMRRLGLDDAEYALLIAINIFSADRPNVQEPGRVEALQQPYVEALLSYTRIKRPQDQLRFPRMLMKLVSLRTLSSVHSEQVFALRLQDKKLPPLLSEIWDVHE

With `N#Cc1cccnc1`, the compound was classed as inactive in test [1], in [2], in test [3], in [4], in test [5] and in test [6].
As to `CC(C)(C)c1ccccc1O`, the compound was classed as inactive in test [1], in [7], in [3] and in test [6]. Moreover, the AC50 was 63.4 µM (active) in test [2], 100 µM (active) in [4] and 100 µM (active) in test [5].
Consider `Oc1cc(Cl)c(Cl)cc1Cl`, for which the result in [1], in test [8], in [7] and in test [3] was inactive. In addition, the figures for the concentration at half-maximal activity (AC50) in test [5] and in [6] were 66.4 µM (active) and 152 µM (active), respectively.
`CC(C)N(C(=O)CCl)c1ccccc1`: the result in [1], in test [8], in [7] and in test [6] was inactive. The figures for the AC50 in [2], in test [3] and in test [5] were 149 µM (active), 8.16 µM (active) and 24.3 µM (active), respectively.
On to `Nc1nc(=S)[nH][nH]1`, for which the compound was classed as inactive in [1], in test [2], in [3], in [4], in [5] and in test [6].
As for `CC(C)[C@H](C(=O)OC(C#N)c1cccc(Oc2ccccc2)c1)c1ccc(OC(F)F)cc1` (some centres undefined), the outcome in test [9], in test [8], in test [7], in test [2], in [3] and in test [4] was inactive. Also, the result in test [5] and in test [6] was inactive.
For the compound `C1CN2CCN1CC2`, the outcome in [9], in [7], in test [2], in [3], in [4] and in test [5] was inactive. Also, the call in test [6] was inactive.
Regarding `CCN(N=O)C(N)=O`, the compound was classed as inactive in test [9], in test [7], in test [3], in test [4], in test [5] and in test [6].
With `O=[N+]([O-])c1cccc2ccccc12`, the outcome in test [9], in [8], in [7], in test [3], in test [5] and in test [6] was inactive.
As for `Clc1ccc(C(Cl)(Cl)Cl)cn1`, the compound was called inactive in test [9], in test [8], in [2], in test [3], in [4] and in [5]. The compound was called inactive in test [6].
`OCC(c1ccc(Cl)cc1)c1ccc(Cl)cc1`: the outcome in test [9], in test [8], in [7], in test [3], in [4] and in test [5] was inactive. Besides, the compound was called inactive in test [6]. For the same compound, in test [2], the half-maximal activity concentration (AC50) was 46.3 µM (active).
On to `O=C(NC(=O)c1c(F)cccc1F)Nc1ccc(Cl)cc1`, for which the compound was classed as inactive in test [9], in test [8], in [7], in [2], in [3] and in test [5]. The compound was called inactive in test [6].
As for `C=CCOC(F)(C(F)(F)F)C(F)(F)F`, the compound was called inactive in [9], in test [8], in test [2], in [3], in [4] and in test [5]. In addition, the compound was called inactive in test [6].
In the case of `CC(C=O)Cc1ccc2c(c1)OCO2` (centres undefined), the call in [9], in test [8], in test [2], in test [3], in test [4] and in [5] was inactive. The result in test [6] was inactive.
With `COc1nn(C(=O)NS(=O)(=O)c2ccccc2OC(F)(F)F)c(=O)n1C`, the outcome in test [9], in test [7], in test [3], in test [4], in [5] and in [6] was inactive.
For the compound `CC(C)[C@@H](Nc1ccc(C(F)(F)F)cc1Cl)C(=O)OC(C#N)c1cccc(Oc2ccccc2)c1` (some centres undefined), the call in test [9], in test [8], in test [2], in test [3], in test [4] and in test [5] was inactive. For the same compound, the outcome in [6] was inactive.
Turning to `CC(=Cc1ccccc1)[N+](=O)[O-]`, the compound was classed as inactive in test [9], in test [8], in test [2], in [3] and in test [5]. Further, the AC50 in [4] is 17.2 µM (active); in [6], 18.6 µM (active).
Take `CN(CCCC(O)c1cccnc1)N=O` (centres undefined): the compound was classed as inactive in [9], in test [7], in test [2], in test [3], in test [4] and in test [5]. In addition, the compound was called inactive in test [6].
As for `CC(=O)CN(CC(C)=O)N=O`, the outcome in test [9], in test [8], in test [7], in test [3], in test [4] and in [5] was inactive. Also, the call in test [6] was inactive.
Turning to `OC(c1ccc(Cl)cc1)(c1ccc(Cl)cc1)c1cccnc1`, the compound was called inactive in test [9], in test [8], in test [2], in [3], in [4] and in test [5]. The compound was called inactive in test [6].
As for `CC1(C)[C@H](/C=C2\CCSC2=O)[C@@H]1C(=O)OCc1coc(Cc2ccccc2)c1`, the outcome in test [9], in [8], in test [7], in test [2], in [3] and in test [4] was inactive. The result in test [5] and in [6] was inactive.
For the compound `CC(C)CP(=S)(S)CC(C)C`, the compound was called inactive in test [9], in test [7], in test [3], in test [4], in [5] and in test [6].
`CCCCC(CC)C(=O)Cl` (centres undefined): the compound was classed as inactive in test [9], in test [3], in test [5] and in [6].
Regarding `CCCCOC(=O)COC(=O)c1ccccc1C(=O)OCCCC`, the call in [9], in test [7], in test [2], in [3], in test [4] and in [5] was inactive. Also, the call in [6] was inactive.
For `CC(=O)C(F)(F)C(F)(F)F`, the compound was classed as inactive in test [9], in [8], in test [3], in test [5] and in test [6].
`CC(c1ccc(O)cc1)c1ccc(O)cc1`: the compound was classed as inactive in [9], in test [7], in test [2], in [3], in test [4] and in test [5]. Also, the result in [6] was inactive.
With `Cc1cccc(N=Nc2ccc(N(C)C)cc2)c1`, the result in test [9], in test [8], in test [3], in test [4], in test [5] and in [6] was inactive.
For the compound `CC(C)(COCC1CO1)COCC1CO1` (centres undefined), the compound was classed as inactive in test [9], in test [7], in [3], in [4], in [5] and in test [6].
For `Cc1cc(Cl)ccc1OCCCC(=O)O`, the compound was called inactive in test [8], in test [7], in test [2], in test [3], in test [4] and in test [5]. The outcome in [6] was inactive.
Take `CCOc1ccc(N)cc1`: the outcome in test [9], in test [2], in test [3], in [4], in [5] and in [6] was inactive.
As to `CCCCOP(=O)(CCCC)OCCCC`, the result in test [9], in [8], in [7], in test [3], in test [5] and in [6] was inactive.
